CYP2C19 inhib: blockers of cytochrome P450 2C19 activity – biochemical, luminescence, ADME assay, primary screen. 21% of 96,000 active. P33261. CYP2C19 Supersomes, luciferin-H EGE luminescence, 30 min. inhibition, % at 5 µM. AID 778, 2007;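 active means CYP2C19 inhibition above a set limit at 5 µM in the primary screen, cut at about 50% in these data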
CYP2C19 act: human CYP2C19 activators, primary screen, biochemical, luminescence; Cytochrome P450 2C19 (Homo sapiens), P33261; recombinant CYP2C19, luciferin-H EGE luminescence; stronger effect = higher value; 0 = fully inhibited enzyme, 1 = untreated enzyme; activation factor at 5 µM; 96,000 tested, under 10 active; AID 1025, 2008;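 active means activation factor of at least 2 at 5 µM in the primary screen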
Pyk2 oligo antag: antagonists of Pyk2 self-association, primary screen, Q293 cells, FERM NanoBiT luminescence, HTS | Protein-tyrosine kinase 2-beta (Homo sapiens), Q14289 | stronger effect = lower value | z-score (the deposit names both 25 µM and 10 µM) | 0.83% of 99,000 active | AID 1347419, 2020;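 active means Z-score of -3 or lower, scaled per plate to the spread of control and sample wells; inactive means z-score above -3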;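 further: negative z-score means lost luminescence so less FERM oligomerization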
Target sequence (Q14289 whole entry, looked up): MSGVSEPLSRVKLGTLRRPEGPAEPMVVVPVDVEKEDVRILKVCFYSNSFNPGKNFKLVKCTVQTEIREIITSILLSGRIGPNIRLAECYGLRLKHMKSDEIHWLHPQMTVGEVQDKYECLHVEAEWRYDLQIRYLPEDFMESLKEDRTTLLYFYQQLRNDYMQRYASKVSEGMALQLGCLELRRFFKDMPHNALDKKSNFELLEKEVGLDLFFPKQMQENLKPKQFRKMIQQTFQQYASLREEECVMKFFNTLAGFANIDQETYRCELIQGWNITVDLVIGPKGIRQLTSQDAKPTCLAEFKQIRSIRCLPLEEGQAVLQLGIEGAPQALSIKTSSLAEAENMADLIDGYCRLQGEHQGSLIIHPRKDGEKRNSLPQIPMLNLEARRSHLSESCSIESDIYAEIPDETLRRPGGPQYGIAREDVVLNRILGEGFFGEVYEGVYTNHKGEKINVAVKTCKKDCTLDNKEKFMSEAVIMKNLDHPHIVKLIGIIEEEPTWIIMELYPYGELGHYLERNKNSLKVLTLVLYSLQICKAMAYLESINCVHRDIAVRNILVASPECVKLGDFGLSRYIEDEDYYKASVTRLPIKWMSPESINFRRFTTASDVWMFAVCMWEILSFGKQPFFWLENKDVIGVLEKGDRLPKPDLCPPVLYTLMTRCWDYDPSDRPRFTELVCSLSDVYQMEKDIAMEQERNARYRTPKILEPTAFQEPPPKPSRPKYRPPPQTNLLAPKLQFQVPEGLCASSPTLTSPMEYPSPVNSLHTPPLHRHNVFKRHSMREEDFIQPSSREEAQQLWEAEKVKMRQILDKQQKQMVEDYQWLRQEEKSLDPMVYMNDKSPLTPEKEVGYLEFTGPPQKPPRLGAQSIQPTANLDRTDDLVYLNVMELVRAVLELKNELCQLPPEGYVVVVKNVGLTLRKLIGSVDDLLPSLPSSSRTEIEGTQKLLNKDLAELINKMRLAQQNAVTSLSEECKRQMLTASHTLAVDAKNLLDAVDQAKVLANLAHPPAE
Cav3 T inh: Cav3.2 calcium influx blockers – cell-based, Fluo-4 calcium fluorescence, FDSS, MLSMR library, primary screen | B-score at 10 µM | Voltage-dependent T-type calcium channel subunit alpha-1H (Homo sapiens), O95180 | Cav3.2-expressing cells; stronger effect = lower value | AID 449739, 2010 | 4% of 100,000 active;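 active means single-dose well whose peak fluorescence ratio is a statistical outlier from its plate by either plate-standardised score or position-corrected B-score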
CYP2C9 inhib: blockers of cytochrome P450 2C9 activity – biochemical, luminescence, ADME assay, primary screen; inhibition, % at 5 µM; P11712; CYP2C9 Supersomes, luciferin-H conversion; AID 777, 2007; 20% of 96,000 active;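 active means blocking of liver enzyme CYP2C9 beyond about 50% at 5 µM, limit read from the data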
CYP2C9 act: human CYP2C9 activators, primary screen, biochemical, luminescence; recombinant CYP2C9, luciferin-H conversion; stronger effect = higher value; factor 1 = untreated enzyme, 0 = blocked; activation factor at 5 µM; 1.4% of 96,000 active;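 active means activation factor of 2 or more for CYP2C9 at a 5 µM dose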
Numbers stand for hits; n = inactive; x = not tested or not shown. Most compounds without a hit are left out; they make up all but 27% or so of the library.

SMILES	CYP2C19 inhib	CYP2C19 act	Pyk2 oligo antag	Cav3 T inh	CYP2C9 inhib	CYP2C9 act
COc1ccccc1CNC(=O)c1ccc(S(=O)(=O)N2CCCC2)cc1	n	n	n	n	n	n
C=C(Cl)COc1cc(C)cc2oc(=O)cc(CC)c12	n	n	n	n	52	n
CCCn1c(NCc2ccc(C)o2)nc2ccccc21	n	n	n	n	n	n
CSc1nc(N2CCOCC2)c2c3c(sc2n1)CCCC3	n	n	n	n	n	n
Cc1cccc(NC(c2ccc(O)cc2)c2ccc3ccc(C)nc3c2O)n1 (stereo unspecified)	n	n	n	n	n	2
CCOC(=O)c1c(NC(C)=O)sc2c(OC(C)=O)cccc12	n	n	n	n	n	n
Cc1ccccc1-n1cnc2cc(NCc3cccs3)ccc21	54	n	n	n	n	n
CCC(c1nnc(SCC(=O)Nc2nnc(-c3ccccc3)o2)n1Cc1ccccc1)N(C)C (stereo unspecified)	n	n	n	n	n	n
CC1=C(C(=O)Nc2ccc(Cl)cc2)C(c2ccncc2)C(C#N)=C(SCC(N)=O)N1 (stereo unspecified)	n	n	n	n	65	n
COc1cccc2cc(C(=O)N3CCN(C45CC6CC(CC(C6)C4)C5)CC3)c(=O)oc12	n	n	n	n	55.7	n
O=c1c([N+](=O)[O-])c(N2CCCCC2)c2ccccc2n1-c1ccccc1	n	n	n	n	n	n
CC(=O)N1CCN(c2ccccc2NC(=O)c2cc(Br)ccc2Cl)CC1	n	n	n	n	59	n
FC(F)(F)c1cnc(/C=C/Nc2ccccc2Cl)c(Cl)c1	n	n	n	n	n	n
Fc1ccc(CSc2nncn2NCc2ccc3c(c2)OCO3)cc1	92.9	n	n	x	82.7	n
CCOC(=O)c1c(-c2cccs2)csc1NC(=O)CN(CC)CC	n	n	-3.62	n	75.4	n
Cc1ccc(-c2noc(CSc3ccccc3)n2)cc1	n	n	n	n	n	n
Cc1ccc(C(=O)NCCCn2ccnc2)o1	72	n	n	n	n	n
Cc1cc(C)c(S(=O)(=O)c2ccccc2)c(N(C)C)n1	63.6	n	n	n	n	n
CCCCn1nnc(NC(=O)CC23CC4CC(CC(C4)C2)C3)n1	n	n	n	n	n	n
CCCc1cc(-c2n[nH]c(C)c2-c2ccc(C(=O)OCC)o2)c(O)cc1O	97	n	n	n	99	n
O=C(Nc1nc(-c2ccccc2)cs1)c1ccc(Br)o1	n	n	n	n	n	n
COc1ccc(S(=O)(=O)CCC(=O)NCCc2ccc(C)cc2)cc1	57	n	n	n	75	n
O=C(c1ccccc1)c1ccc(OCCn2cnc3ccccc3c2=O)cc1	n	n	n	n	n	n
CCn1cnc2sc(C(=O)N(Cc3ccc(N(C)C)cc3)Cc3ccco3)c(C)c2c1=O	88.0	n	n	n	97.9	n
Cc1sc2ncnc(OCC(=O)NCc3cccs3)c2c1C	x	x	n	n	x	x
SMILES	CYP2C19 inhib	CYP2C19 act	Pyk2 oligo antag	Cav3 T inh	CYP2C9 inhib	CYP2C9 act
C1=C(c2ccccc2)Nc2nnnn2C1c1cccs1 (stereo unspecified)	n	n	n	n	n	n
CCSc1nnc(NC(=O)c2nn(C(C)C)c(=O)c3ccccc23)s1	n	n	n	n	n	n
CCOc1ccccc1NC(=O)CSc1nnc(-c2ccccn2)n1Cc1ccco1	72	n	n	n	79	n
CCOc1ccccc1NC(=O)C1CCCN(S(=O)(=O)c2cccc3nsnc23)C1 (stereo unspecified)	52	n	n	n	53	n
O=C(CCSc1ccccc1)Nc1nc2c(s1)COc1ccccc1-2	n	n	x	n	n	n
Cc1nc2sc(C(c3ccc(Cl)cc3)N3CC(C)OC(C)C3)c(O)n2n1 (stereo unspecified)	n	n	n	n	n	n
CC(C)Nc1nc2n(c(=O)n1)CCN2C(C)C	n	n	n	n	n	n
CCc1ccc(C(C)NC(=O)c2ccc(F)cc2)cc1 (stereo unspecified)	55	n	n	-4.1	51	n
